Pf growth 48h: inhibits P. falciparum growth in the first generation, 48 h. Potency, µM (highest dose often 28.7 µM), without a hit: at the highest dose activity change, negative = inhibition, most hits filed as inhibitors. hit rate 5.9% among 310,000. P. falciparum luciferase growth in erythrocytes, 48 h. AID 504832; further: on the % scale 0 is the no-effect control and ±100 the full control effect
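In quantitative HTS format, infected erythrocytes bearing luciferase-reporter parasites were treated for a single generation at 37 C. Luminescence after adding detection reagent served as the growth measure.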
NS1 inh: blocks influenza NS1 protein function; Potency, µM (top dose mostly 46.1 µM), inactives show at the highest dose activity, positive = more growth; hit rate 0.4% among 270,000; calls by dose curve; further: actives are rising curves; nearly all actives have a fitted effect of over 50% in size
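Recovery from NS1-induced slow growth read by OD600 in budding yeast switched to galactose assay medium (pH 6.0, -URA) at 1:100 dilution. Compound 23 nl per well; the matching strain lacking NS1 serves as control.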
Pf growth 96h: P. falciparum growth inhibition at 96 hour, primary screen for plastid delayed-death inhibitors; P. falciparum luciferase reporter growth, 96 h; Potency, µM (doses to about 28.7 µM), for inactives: top-dose activity change, negative = inhibition, actives largely listed as inhibitors; hit rate 6.9% among 320,000; further: on the % scale 0 is the no-effect control and ±100 the full control effect
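Compounds incubated with erythrocytes infected by luciferase-expressing P. falciparum (2% hematocrit, 0.05% parasitemia final) for 96 hours, 37 C in 5% CO2. Growth inhibition scored as decreased luciferase luminescence.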
SARS PLpro yeast: inhibitors of SARS-CoV papain-like protease in yeast. S. cerevisiae expressing SARS-CoV PLpro, growth rescue. Potency, µM (doses to about 32.9 µM), inactives show at the top dose activity, positive = growth rescue, most hits filed as activators. hit rate 0.19% among 330,000. AID 485353; calls by dose curve; further: 0% is about no effect; nearly all actives have a fitted effect of over 55% in size
Active calls of the source: *; u = inconclusive; x = no result given; [ ] = remark or other dose. The list is not random: actives were taken first. Their share in the collection is about 10%. Unless noted, the call rests on the fitted dose curve; in most records, active means well fitted inhibition curve with a large enough effect; inconclusive means small, poorly fitted or top-dose-only effect, or another doubt; inactive means no such curve, though single readings can be large or run the other way. Potency means the concentration at half of the fitted maximal effect.

SMILES | Pf growth 48h | NS1 inh | Pf growth 96h | SARS PLpro yeast
COc1cccc(NC(=O)COc2coc(CN3CCN(c4ccccc4)CC3)cc2=O)c1 | 13% | x | u | 0%
O=C(Nc1ccc(-c2nc3ccccc3o2)c(O)c1)c1cc(-n2cnnc2)ccc1Cl | 9.3µM* | u | -16% | 0%
c1ccc(-c2nnc3ccc(N4CCCC4)nn23)cc1 | -2% | 2% | 1µM* | -9%
O=C(CSc1ccc(S(=O)(=O)N2CCCCC2)cn1)Nc1ccccc1Br | u | x | u | 2%
O=C(CSc1nnc(-c2cccnc2)o1)c1cc2ccccc2oc1=O | 7.4µM* | u | 1% | -1%
COc1cccc(C2=NOC(C(=O)NCc3ccco3)C2)c1 (stereo not drawn) | -6% | -10% | u | 3%
Cc1cc2c(cc1S(=O)(=O)N1CCCC1)n(C)c(=O)c(=O)n2C | -2% | 10% | 13µM* | 1%
CC(=O)Nc1ccc(S(=O)(=O)N2CC3(C)CC2CC(C)(C)C3)cc1 (stereo not drawn) | -29% | x | 2% | -1%
COC(=O)c1cccc(NC(=O)CN2CCOCC2)c1 | 34% | 1% | 10µM* | -1%
C=CCSC1=NNC(c2ccc(C(C)(C)C)cc2)=NN1 | 26% | 1% | 20% | 0%
COC(=O)C1=C(N)Oc2cc(C)n(CCCn3ccnc3)c(=O)c2C1c1ccc(Cl)cc1 (stereo not drawn) | 3.3µM* | -18% | 4.7µM* | 1%
COc1ccc(CNCC(O)(c2ccccc2)c2ccc(Cl)cc2)cc1 (stereo not drawn) | 2.3µM* | -13% | 2.3µM* | -1%
N=c1n(N)c2ccccc2n1CC(=O)c1ccc(Br)cc1 | 73% | 5% | 76% | -4%
CCOC(=O)c1cc(-c2ccncc2)nc2c1c(C)nn2C | x | -70% | 3.3µM* | -15%
NC1=NC[C@H](Cc2ccc(O)cc2)N1CCc1cccc(F)c1 | 13µM* | -8% | 2.3µM* | 0%
CCOc1ccccc1OCCCC(=O)Nc1cccc(S(=O)(=O)N2CCOCC2)c1 | 13µM* | x | u | 4%
CCOC(=O)c1c(S(=O)(=O)NCC(=O)NCc2cccc(C)c2)c(C)n(C)c1C | 9% | -6% | 15% | -7%
O=C(CSc1nnc(C2CCCCC2)o1)Nc1ccccc1Cl | 122% | -32% | -7% | 3%
Cc1noc(C)c1C(=O)N1CCC2(CC1)Oc1ccc(F)cc1C(=O)C21CC(c2ccc(Cl)cc2)=NO1 (stereo not drawn) | 12µM* | 2% | u | 2%
CC(C)Cn1c(N)c(C(=O)COC(=O)c2cccn2C)c(=O)n(C)c1=O | x | x | x | 0%
CCn1c(=O)cc(SCC(=O)N2CCC(C)CC2)c2ccccc21 | -8% | -10% | u | -2%
CNC(=S)N(CCc1c(C)[nH]c2ccc(C)cc12)Cc1cccs1 | u | x | u | 1%
Cc1ccc(OCC(=O)Nc2ccc(S(=O)(=O)N3CCCC3)cc2)cc1 | -19% | -1% | -12% | 3%
COc1ccc(NS(=O)(=O)c2ccc(C)c(C(=O)N3CC(C)OC(C)C3)c2)cc1 (stereo not drawn) | -12% | x | -11% | 0%
COc1ccc2c(c1)C(=O)CCC2c1ccccc1 (stereo not drawn) | -9% | -40% | 5.2µM* | -5%
SMILES | Pf growth 48h | NS1 inh | Pf growth 96h | SARS PLpro yeast
CC1CCN(C(=O)c2ccc3c(c2)OCO3)CC1 | 0% | u | 13µM* | 1%
Cc1cc(N2CCN(C)CC2)nc2ccc(NC(=O)CCC(=O)N3CCN(c4ccc([N+](=O)[O-])cc4)CC3)cc12 | 5.2µM* | -11% | -21% | -2%
c1ccc(Cc2nnc(N3CCCCC3)c3ccccc23)cc1 | 53% | x | u | -4%
COC(=O)C1=C(C(=O)OC)[C@@H]2N(C)c3ccccc3[C@@]23C[C@@H](CO)N(C(=O)NCCBr)C3=N1 | 9.3µM* | -8% | u | 1%
O=C(Nc1cccc(C(=O)N2CCOCC2)c1)c1ccccc1 | 55% | -4% | 5.2µM* | 2%
O=C(CC(=O)N/N=C/c1ccccc1)NCc1ccccc1 | 0% | 10% | 10µM* | 0%
Cc1cccc(C)c1NC(=O)CN(C)C(=O)Cn1c(=O)cnc2ccccc21 | -10% | 4% | 31% | 7%
Cc1ccc(NC(=O)c2cccc(-n3cnnn3)c2)cc1Cl | 9.3µM* | x | u | 3%
Cc1c(NC(=O)c2ccc(N3C(=O)C4C5C=CC(C5)C4C3=O)cc2)c(=O)n(-c2ccccc2)n1C (stereo not drawn) | 12% | -19% | 33% | -2%
Cc1ccccc1C1C(C#N)=C2N=C(N)c3c(sc4c3CCCCC4)N2C2=C1C(=O)CCC2 (stereo not drawn) | 1.9µM* | 2% | 2.6µM* | 3%
COc1ccc(NS(=O)(=O)c2ccc(C)c(C(=O)NCC(c3ccco3)N3CCCCC3)c2)cc1 (stereo not drawn) | -11% | x | u | -3%
COc1cccc(/C=N/Nc2ccnc(=O)[nH]2)c1O | 0.29µM* | 3% | 0.23µM* | 4%
CCC(=O)Nc1nnc(S(=O)(=O)N2c3ccccc3CC2C)s1 (stereo not drawn) | 21% | -6% | 45% | 1%
Cc1c(C(=O)Nc2ccncc2)sc2nc(-c3ccccc3)cn12 | 4.1µM* | -37% | u | -5%
COC(=O)/C=C1\S/C(=N/N=C/c2ccccc2)NC1=O | -23% | -7% | -12% | -16%
CCOC(=O)C[n+]1c(C)csc1C | -1% | 0% | -13% | -3%
Cc1c(C(c2ccc(C(=O)O)cc2)c2c(C)n(C)n(-c3ccccc3)c2=O)c(=O)n(-c2ccccc2)n1C | x | 6% | 15% | 1%
O=C(Nc1nccs1)c1ccc([N+](=O)[O-])cc1Cl | 55% | -3% | 10µM* | 1%
Nc1cc(=O)[nH]c(SCC(=O)N2CCN(S(=O)(=O)c3ccc4ccccc4c3)CC2)n1 | 10% | x | -16% | -2%
O=S(=O)(c1ccc(S(=O)(=O)N2CCCC2)cc1)N1CCCCC1 | 21% | 9% | 11% | -6%
Cc1ccc(S(=O)(=O)/N=C(/c2ccc(F)cc2)N(C)C)cc1 | -13%[0.00184 µM] | -1% | 20% | 3%
COc1ccc(S(=O)(=O)N2CCOCC2)cc1NC(=O)COC(=O)CC1CC2CCC1C2 (stereo not drawn) | x | x | x | -1%
COc1ccccc1CNC(=O)CCSCc1cccc(Cl)c1 | 3% | -2% | 1.2µM* | 5%
COCCn1c(-c2ccc(Br)cc2)nc2oc3cc(OC)ccc3c(=O)c2c1=O | 8.3µM* | -33% | u | 2%
Cc1cc(C)n(-c2c(C)[nH]c3ccccc23)n1 | u | x | 9.3µM* | 0%
SMILES | Pf growth 48h | NS1 inh | Pf growth 96h | SARS PLpro yeast
CCCCc1cc(=O)oc2cc(OCC(=O)N3C[C@H]4C[C@@H](C3)c3cccc(=O)n3C4)ccc12 | 11% | 5% | 8.3µM* | -16%
O=C(COc1ccccc1)N1CCN(S(=O)(=O)c2ccc(Cl)cc2)CC1 | x | -5% | u | 6%
COc1ccc(-n2c(O)c(C(C)=NCCc3c[nH]c4ccccc34)c(=O)[nH]c2=O)cc1 | 12µM* | -2% | u | -1%
Cc1ccccc1OCC(=O)Nc1nnc(-c2ccncc2)s1 | 4% | -53% | 15µM* | -3%
COc1ccc(OC)c(C(=O)c2coc3ccc(O)cc23)c1 | 16% | -9% | 10µM* | -12%
CCNC(=O)/C(C#N)=C/c1c(N2CCN(C)CC2)nc2c(C)cccn2c1=O | 11% | 2% | 1% | -4%

Screens (PubChem)
